# Experimental data as given in PubChem BioAssay (NCI).
# About 83,000 compounds went through this panel and 20% of them were active in at least one assay; those are over-represented in the sample as a whole.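 Growth was measured after 48 h exposure to one concentration of compound in 96-well plates. Values under 10 count as active.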 A number with no mark means an inactive call. Activity calls are given as the source filed them.
# Key:
# Experiment in all cases: NCI-60 one-dose screen, 48 h (100 = growth as untreated, 0 = no growth, -100 = all killed)
# Conditions in all cases: 10 µM unless noted
# [1] = test system: HCT-15 colon
# [2] = test system: HT29 colon
# [3] = test system: SNB-75 CNS
# [4] = test system: SNB-19 CNS
# [5] = test system: U251 CNS
# [6] = test system: PC-3 prostate
# [7] = test system: UACC-62 melanoma
# [8] = test system: LOX IMVI melanoma
# [9] = test system: SK-MEL-28 melanoma
# [10] = test system: SK-MEL-2 melanoma
# [11] = test system: EKVX NSCLC
# [12] = test system: SN12C renal
# [13] = test system: UO-31 renal
# [14] = test system: TK-10 renal
# [15] = test system: ACHN renal
# [16] = test system: CAKI-1 renal
# [17] = test system: A498 renal
# [18] = test system: CCRF-CEM leukemia
# [19] = test system: MOLT-4 leukemia
# [20] = test system: SK-MEL-5 melanoma
Structure (SMILES),growth [1],growth [2],growth [3],growth [4],growth [5],growth [6],growth [7],growth [8],growth [9],growth [10],growth [11],growth [12],growth [13],growth [14],growth [15],growth [16],growth [17],growth [18],growth [19],growth [20]
COc1ccc2c(O)c(/C=C3\N=Nc4ncccc43)oc2c1C[C@H]1CCNC[C@H]1F,7.66% (active),5.05% (active),-61.2% (active),10.4%,-51% (active),-5.49% (active),-15.4% (active),-11% (active),8.22% (active),-6.33% (active),5.31% (active),7.25% (active),4.13% (active),19.8%,4.51% (active),6% (active),-41.8% (active),-3.17% (active),-34.3% (active),
COC(=O)c1ccc2c(c1)C(=O)c1c-2n(CCCN)c(=O)c2cc([N+](=O)[O-])ccc12,-96.1% (active),-100% (active),-99.2% (active),-59.3% (active),-100% (active),-70.1% (active),-100% (active),-100% (active),-100% (active),-49.8% (active),-87.7% (active),-100% (active),-100% (active),-83% (active),-100% (active),-94.2% (active),-100% (active),-83.9% (active),-58.6% (active),
C=C1C(=O)O[C@H]2[C@H]1CC/C(COC(=O)NCc1cc[nH]c1)=C\CC[C@@]1(C)O[C@@H]21,24.6%,42.6%,70.4%,83.2%,68.2%,51.7%,39.6%,32.3%,54.6%,70.5%,61.7%,33.6%,58.3%,44.1%,45.3%,39.1%,104%,-15.9% (active),18.6%,
COc1ccc2[nH]cc(-c3nc(-c4c[nH]c5ccncc45)cs3)c2c1,-10.2% (active),-15.7% (active),76.1%,47.1%,-49.4% (active),42.4%,84.2%,-87.4% (active),-88.5% (active),84.7%,10.8%,71.9%,49%,71.1%,4.58% (active),9.06% (active),81.5%,-7.05% (active),-8.02% (active),
CCOC(=O)Cn1c(O)c(N=Nc2ccc(S(N)(=O)=O)cc2)c2cc(Br)ccc21,85.4%,63.7%,78%,91.4%,86.2%,70.8%,83.3%,86%,85.2%,88.8%,83.3%,88.2%,87.5%,86.4%,,86.4%,91.4%,53.4%,77%,
COc1ccc(-c2cc(-c3ccc(Cl)cc3)c(C#N)c(=O)n2CCCCC(=O)Nc2ccccc2N)cc1,19.3%,21.1%,22.5%,69.9%,55.1%,50.1%,23.7%,-60.9% (active),65.4%,79.7%,47.3%,42.3%,33.4%,102%,51.6%,1.45% (active),20.9%,42.5%,47.8%,
O=C(Cn1cc(CN2C(=O)c3ccccc3S2(=O)=O)nn1)Nc1nc2ccccc2s1,107%,97.9%,81.2%,98.1%,98.7%,93.2%,97.5%,92.5%,106%,95.3%,105%,105%,69.1%,97.5%,90.5%,89.6%,108%,113%,115%,
Cc1cc2c([nH]1)CSc1cc(S(=O)(=O)c3ccccc3)c(=O)[nH]c1-2,17.7% [100 µM],10.5% [100 µM],20% [100 µM],37.4% [100 µM],15.5% [100 µM],23% [100 µM],19.1% [100 µM],12.1% [100 µM],17.9% [100 µM],30.5% [100 µM],21.1% [100 µM],23.8% [100 µM],35.4% [100 µM],26.5% [100 µM],23.5% [100 µM],6.96% [100 µM] (active),51.7% [100 µM],19.3% [100 µM],32.7% [100 µM],
Cc1nc2c(=O)[nH]c(SCC(=O)Nc3cccc(F)c3)nc2[nH]c1=O,102%,107%,93.6%,102%,106%,102%,98.9%,101%,107%,103%,104%,100%,84%,105%,105%,89.3%,111%,90.8%,100%,
C/C(=C(/c1ccc(Cl)cc1)c1ccc(OCCN2CCCC2)cc1)c1ccc(Cl)cc1,42.1%,9.33% (active),115%,85.8%,68.6%,66.4%,93.9%,78%,92.8%,93.9%,90.7%,85.5%,65.7%,94.6%,104%,88.5%,97.9%,61.7%,62.9%,
O=C(O)CCCN1C(=O)/C(=C/C(Cl)=C/c2ccccc2)SC1=S,-54.3% (active),7.49% (active),35.9%,37.4%,21%,36.5%,10.1%,-55.5% (active),7.4% (active),59.3%,,-6.97% (active),-46% (active),30.3%,-93.1% (active),24.2%,87.5%,2.55% (active),9.65% (active),
CCC(C)N(c1ccc(Cl)cc1)c1nc(-c2ccc(Br)cc2)cs1 (stereo not drawn),97.7%,106%,102%,105%,98%,99.9%,87.2%,93.3%,111%,105%,80.2%,99.2%,81.3%,131%,96.4%,70.9%,94.7%,81.7%,82.7%,
N#Cc1c(N)nnn1Cc1cc(=O)oc2c1ccc1ccccc12,102%,101%,88.7%,91.7%,97.5%,93.4%,92.5%,59.3%,,94.6%,76.1%,94.2%,72.8%,115%,97.6%,98%,89.7%,90.9%,89%,
CCO/C=N/C1=C(C#N)C(c2ccc(OC)cc2)c2sc3c(F)cccc3c2O1 (stereo not drawn),21.3%,7.69% (active),-8.92% (active),24%,24.7%,33.3%,12.2%,,60.4%,33.3%,49.4%,39.6%,38.1%,51.8%,48.1%,25.2%,21.7%,,24.5%,
CCCC(=O)NC(c1ccc2c(c1)OCO2)c1ccc2cccnc2c1O (stereo not drawn),35%,25.4%,17.5%,29.5%,14.5%,33.5%,-5.34% (active),,34.5%,46%,19.1%,23.9%,-23.2% (active),25.8%,5.12% (active),6.21% (active),12.9%,4.72% (active),2.22% (active),
O=C1/C(=C/c2cccs2)SC(=S)N1CCCN1CCOCC1,83.6%,103%,99%,92.5%,94.8%,75.5%,79.1%,89.1%,,101%,94.8%,83.3%,82.4%,122%,95.3%,91.5%,72.2%,87.5%,101%,
Oc1c(Cl)cc(Cl)c2ccc(Cn3cc(-c4ccc(C(F)(F)F)cc4)nn3)nc12,31.3%,74.2%,74.1%,93.3%,99.8%,74.6%,73.9%,9.23% (active),51.2%,95.4%,81%,76.9%,68.5%,97.3%,,21%,83.7%,,-8.16% (active),
Nc1nc2c([nH]1)c1[nH]c3ccccc3c1c1[nH]c3ccccc3c21,51%,3.16% (active),44.5%,62.4%,-6.57% (active),34.9%,-31.9% (active),4.23% (active),-77.5% (active),-23.5% (active),73.5%,75.6%,62.9%,91.4%,59.1%,83.2%,134%,-3.64% (active),-12.5% (active),
O=C1/C(=C/c2ccc(F)cc2)COc2ccc(O)cc21,60.7%,48.7%,83.7%,90.4%,60.8%,89.2%,85.2%,22.5%,,114%,101%,78.4%,64.5%,100%,87.7%,75.8%,111%,5.18% (active),51.7%,
CC1(c2ccccc2O)NN=C(/N=C/c2cccc([N+](=O)[O-])c2)N1C(Cc1c[nH]c2ccccc12)C(=O)O (stereo not drawn),98.7%,102%,92.3%,96.9%,96.1%,76.9%,77.6%,90.5%,106%,87.8%,77.6%,94.2%,70.8%,141%,91.1%,93.7%,90.9%,81.9%,92.5%,
COc1cc(OC)c2sc(-c3ccc(-n4cncc4-c4ccc(OC)c(OC)c4)cc3)nc2c1,17.8%,35.1%,87.1%,67.1%,46%,27.6%,53.4%,,71.8%,33.5%,54.7%,72.3%,25.5%,71.9%,38.7%,8.81% (active),56.3%,53.2%,33.6%,
Cn1c(=O)c2[nH]c(N/N=C/c3ccccc3Br)nc2n(C)c1=O,100%,106%,97.6%,109%,111%,98.4%,96.6%,104%,107%,120%,128%,104%,92.4%,82.8%,105%,,92.9%,104%,98.3%,
Nc1nc(=S)c2ncn(C3OC(COP(=O)(O)O)C(O)C3O)c2[nH]1 (stereo not drawn),9.49% (active),7.19% (active),47.8%,96.1%,47.3%,29.1%,14%,3.07% (active),73.5%,14.9%,31.8%,29.8%,25.1%,8.92% (active),20%,16.8%,37.8%,15.5%,12.7%,
COC(=O)c1cc(-c2ccccc2)[nH]c1N/N=C/c1c(Cl)cccc1Cl,15%,-8.44% (active),0.903% (active),13.6%,,5.23% (active),42.4%,21%,11.4%,-4.44% (active),-1.92% (active),35.2%,42.3%,26.4%,,5.94% (active),-45.8% (active),-8.44% (active),-9.43% (active),16.8%
